The values below come from PubChem BioAssay.

Assay [1] is described as follows: growth inhibition of DIPG glioma cells, dose response, cell-based, SU-DIPG-XVII, MIPE5.0, CellTiter-Glo, qHTS (AID 1347060).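 For AC50: cells exposed to compound for 48 hours before viability readout.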 The settings on record: SU-DIPG-XVII viability, CellTiter-Glo ATP luminescence. On the technique in general: In ATP-based viability assays light output follows the ATP content of the culture.
The nature of assay [2]: growth inhibition of DIPG glioma cells, dose response, cell-based, SU-DIPG-XIII, MIPE5.0, CellTiter-Glo, qHTS (AID 1347064; cut-off not given, nearly all actives have AC50 up to about 23 µM;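 for AC50: cells exposed to compound for 48 hours before the viability read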). The settings on record: SU-DIPG-XIII viability, CellTiter-Glo ATP luminescence.
A short description of assay [3]: viability loss in pontine glioma line – cell-based, SU-DIPG-XXV, MIPE5.0, CellTiter-Glo, qHTS, dose response (AID 1347065).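 Note: cells exposed to compound for 48 hours before ATP readout.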 The settings on record: CellTiter-Glo ATP luminescence.
The nature of assay [4]: SU-DIPG-XXV glioma cell viability, MIPE5.0 library, qHTS (AID 1347068; cut-off not given, nearly all actives have IC50 up to about 30 µM;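 for IC50: cells exposed to compound for 48 hours before viability readout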).
Assay [5] is described as follows: sensitizers of A549 cells to miR-34 induction, primary screen, imaging, A549 dox-inducible miR-34, nuclei and caspase counts (AID 1347080;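 active = compounds whose cell count with miR-34 switched on is under 0.7 times the count with it off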). The note with it: A549 miR-34 inducible, Hoechst nuclei count, 48 h.
Assay [6] can be described thus: survival rescue of mitochondrial mutant cells in low glucose, primary screen, MELAS cybrids, Rieske KO mouse fibroblasts, CellTiter-Glo (AID 1508586;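 active = mean z-score across replicates of 1.96 or higher in either the MELAS or the Rieske mutant cell line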;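 note: z relative to plate mean and SD of compound and empty wells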).
Assay [7] is described as follows: JHH-DIPG-1 glioma cell viability, MIPE5.0 library, CellTiter-Glo luminescence, qHTS (AID 1347067).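 Note: cells exposed to compound for 48 hours before readout.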 The note with it: JHH-DIPG-1 glioma viability, CellTiter-Glo ATP luminescence.
The nature of assay [8]: ovarian cancer cell viability with rucaparib, profiling panel, oncology-focused library, rucaparib conditional (AID 1508598;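 active = normalized viability below 100% at a tested concentration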). The note with it: patient-derived ovarian cancer cells, CellTiter-Glo viability, 144 h, stronger effect = lower value.
Where [9] appears, read: stronger effect = lower value, cell number ratio, induced over uninduced.
Setting [10] is: measured here: relative caspase fold change +Dox/-Dox.
Where [11] appears, read: measured here: total cells with miR-34 induction, stronger effect = lower value.
[12] abbreviates: measured here: total cells without miR-34 induction.
The mark [13] stands for this setting: MELAS cybrid survival, CellTiter-Glo 48 h, stronger effect = higher value.
The mark [14] stands for this setting: Rieske KO mouse fibroblast survival, CellTiter-Glo 72 h.

Results filed as inconclusive are left out. Active and inactive are the calls of the source. Unless noted, no cut-off is given here; in the data, nearly all actives have AC50 up to about 26 µM.

With `O=C(Nc1ccc2c(=O)cc(-c3nn[nH]n3)oc2c1)c1ccc(OCCCCc2ccccc2)cc1`, the outcome in assay [1], in assay [2], in assay [3] and in assay [4] was inactive. Moreover, the fold change is 0.988 (inactive) in assay [5] (setting [9]) and 0.807 in assay [5] (setting [10]). The cell count was determined as 7750 in assay [5] (setting [11]) and 7840 in assay [5] (setting [12]). In addition, the values for the z-score in assay [6] (setting [13]) and in assay [6] (setting [14]) were -0.481 (inactive) and -0.277, respectively.
Turning to `CC(C)NC(=O)N1CC[C@H](N=C2Nc3cc(F)ccc3N(CC(F)F)c3ccc(Cl)cc32)C1`, the outcome in assay [1], in assay [2], in assay [7] and in assay [4] was inactive.
With `C[C@H]1CN(C2COC2)CCN1c1ccc(Nc2cc(-c3ccnc(N4CCn5c(cc6c5CC(C)(C)C6)C4=O)c3CO)cn(C)c2=O)nc1`, the compound was classed as inactive in assay [1], in assay [2], in assay [7] and in assay [4].
Turning to `O=C(O)c1ccc(O)c2ncccc12`, the call in assay [1], in assay [3] and in assay [4] was inactive. Further, the AC50 (as a rule, the midpoint of the concentration-response curve, whichever way the signal moves) in assay [2] was 20.9 µM (active). The fold change in assay [5] (setting [9]) is 0.933 (inactive); in assay [5] (setting [10]), 0.445. In addition, the cell count in assay [5] (setting [11]) worked out at 8640; in assay [5] (setting [12]) it was 9260. The values for the z-score in assay [6] (setting [13]) and in assay [6] (setting [14]) were -0.339 (inactive) and 0.0902, respectively. Moreover, the viability (usually a read-out of living cells in per cent, often relative to untreated cells) is 112% (inactive) in assay [8] (at 0.000305 µM, OCI-C5x cells, with rucaparib 10 µM, 100% = cells with rucaparib alone); 117% (inactive) in assay [8] (at 0.000305 µM, OCI-C5x cells, without rucaparib); 94.2% (active) in assay [8] (at 0.000305 µM, OCI-P5x cells, with rucaparib 20 µM, 100% = cells with rucaparib alone); 89.3% (active) in assay [8] (at 0.000305 µM, OCI-P5x cells, without rucaparib); 120% (inactive) in assay [8] (at 0.00122 µM, OCI-C5x cells, with rucaparib 10 µM, 100% = cells with rucaparib alone); 123% (inactive) in assay [8] (at 0.00122 µM, OCI-C5x cells, without rucaparib). Also, the viability in assay [8] (at 0.00122 µM, OCI-P5x cells, with rucaparib 20 µM, 100% = cells with rucaparib alone) was 101% (inactive); in assay [8] (at 0.00122 µM, OCI-P5x cells, without rucaparib), 97.9% (active); in assay [8] (at 0.00488 µM, OCI-C5x cells, with rucaparib 10 µM, 100% = cells with rucaparib alone) it was 120% (inactive); in assay [8] (at 0.00488 µM, OCI-C5x cells, without rucaparib), 116% (inactive); in assay [8] (at 0.00488 µM, OCI-P5x cells, with rucaparib 20 µM, 100% = cells with rucaparib alone), 103% (inactive); in assay [8] (at 0.00488 µM, OCI-P5x cells, without rucaparib), 98.1% (active). In addition, the viability in assay [8] (at 0.0195 µM, OCI-C5x cells, with rucaparib 10 µM, 100% = cells with rucaparib alone) is 127% (inactive); in assay [8] (at 0.0195 µM, OCI-C5x cells, without rucaparib) it was 113% (inactive); in assay [8] (at 0.0195 µM, OCI-P5x cells, with rucaparib 20 µM, 100% = cells with rucaparib alone) it was 100% (inactive); in assay [8] (at 0.0195 µM, OCI-P5x cells, without rucaparib), 105% (inactive); in assay [8] (at 0.0781 µM, OCI-C5x cells, with rucaparib 10 µM, 100% = cells with rucaparib alone), 112% (inactive); in assay [8] (at 0.0781 µM, OCI-C5x cells, without rucaparib), 120% (inactive). For the same compound, the viability in assay [8] (at 0.0781 µM, OCI-P5x cells, with rucaparib 20 µM, 100% = cells with rucaparib alone) was 98.2% (active); in assay [8] (at 0.0781 µM, OCI-P5x cells, without rucaparib), 103% (inactive); in assay [8] (at 0.313 µM, OCI-C5x cells, with rucaparib 10 µM, 100% = cells with rucaparib alone), 108% (inactive); in assay [8] (at 0.313 µM, OCI-C5x cells, without rucaparib) it was 121% (inactive); in assay [8] (at 0.313 µM, OCI-P5x cells, with rucaparib 20 µM, 100% = cells with rucaparib alone), 96.3% (active); in assay [8] (at 0.313 µM, OCI-P5x cells, without rucaparib) it was 102% (inactive). Further, the viability in assay [8] (at 1.25 µM, OCI-C5x cells, with rucaparib 10 µM, 100% = cells with rucaparib alone) was 110% (inactive); in assay [8] (at 1.25 µM, OCI-C5x cells, without rucaparib) it was 115% (inactive); in assay [8] (at 1.25 µM, OCI-P5x cells, with rucaparib 20 µM, 100% = cells with rucaparib alone), 98.5% (active); in assay [8] (at 1.25 µM, OCI-P5x cells, without rucaparib) it was 106% (inactive); in assay [8] (at 5 µM, OCI-C5x cells, with rucaparib 10 µM, 100% = cells with rucaparib alone), 115% (inactive); in assay [8] (at 5 µM, OCI-C5x cells, without rucaparib), 122% (inactive). In addition, the viability in assay [8] (at 5 µM, OCI-P5x cells, with rucaparib 20 µM, 100% = cells with rucaparib alone) is 111% (inactive); in assay [8] (at 5 µM, OCI-P5x cells, without rucaparib), 111% (inactive).
Consider `CN1CCN(c2ncc(-c3cc(Cl)cc(Cl)c3Cl)c(N)n2)CC1`, for which the call in assay [1], in assay [2], in assay [7] and in assay [4] was inactive.
Turning to `COc1cc(C)[nH]c(=O)c1CN1CCc2c(Cl)cc([C@H](OC)C3COC3)c(Cl)c2C1=O`, the result in assay [1], in assay [2], in assay [7] and in assay [4] was inactive.
`CC(C)(C(=O)NCC(F)(F)C(F)(F)F)C(=O)N[C@@H]1C(=O)Nc2ccccc2-c2ccccc21`: the result in assay [1], in assay [2], in assay [7] and in assay [4] was inactive.
For `C[C@@]1(c2ncncc2F)NC(=O)c2cc(-c3cn[nH]c3)ccc21`, the result in assay [1], in assay [2], in assay [7] and in assay [4] was inactive.
Consider `C[N+](C)(C)CC(=O)O`, for which the outcome in assay [1], in assay [2], in assay [3] and in assay [4] was inactive.
For `CC(C)[C@H]1C(=O)N[C@@H](CCCN=C(N)N)C(=O)NCC(=O)N[C@@H](CC(=O)O)C(=O)N[C@H](Cc2ccccc2)C(=O)N1C`, the compound was called inactive in assay [1], in assay [2], in assay [7] and in assay [4].
Regarding `COc1ccc(CNC(=O)Nc2ncc([N+](=O)[O-])s2)cc1`, the values for the AC50 in assay [1], in assay [2] and in assay [3] were 18.6 µM (active), 20.9 µM (active) and 20.9 µM (active), respectively. Also, the figures for the fold change in assay [5] (setting [9]) and in assay [5] (setting [10]) were 1.06 (inactive) and 0.577, respectively. Besides, the cell count is 5600 in assay [5] (setting [11]) and 5270 in assay [5] (setting [12]). Moreover, the results for the z-score in assay [6] (setting [13]) and in assay [6] (setting [14]) were -0.43 (inactive) and -0.202, respectively.
As to `N[C@@H]1CN(c2c(F)cc3c(=O)c(C(=O)O)cn([C@@H]4C[C@@H]4F)c3c2Cl)CC12CC2`, the result in assay [1], in assay [2], in assay [7] and in assay [4] was inactive.
Consider `Cc1cc(F)c(C(=O)Nc2cccc(-c3nncn3C(C)C)n2)cc1-n1cnc(C2CC2)c1`, for which the concentration at half-maximal activity (AC50) in assay [1] was 16.6 µM (active); in assay [2], 18.6 µM (active); in assay [3], 18.6 µM (active). For the same compound, the IC50 – broadly, the point on the concentration scale where inhibition reaches its midpoint – in assay [4] is 18.6 µM (active).
Turning to `[2H]C([2H])([2H])C(O)([C@@H](C)/C=C/[C@@H](C)[C@H]1CC[C@H]2/C(=C/C=C3C[C@@H](O)C[C@H](O)C3)CCC[C@]12C)C([2H])([2H])[2H]`, the compound was classed as inactive in assay [1], in assay [2] and in assay [7].
In the case of `O=C(Nc1ccc(-c2ccnc(Nc3ccc(N4CCOCC4)cc3)n2)cc1)C1CCCN1` (stereo unspecified), the AC50 in assay [1] is 18.6 µM (active); in assay [2] it was 18.6 µM (active); in assay [3] it was 16.6 µM (active). For the same compound, in assay [4], the result was inactive. Further, the fold change in assay [5] (setting [9]) is 0.711 (inactive); in assay [5] (setting [10]), 0.977. In addition, the cell count in assay [5] (setting [11]) stood at 5090; in assay [5] (setting [12]) it was 7160. Moreover, the z-score was -0.234 (inactive) in assay [6] (setting [13]) and -0.152 in assay [6] (setting [14]).
For the compound `NS(=O)(=O)OC[C@@H]1C[C@@H](n2ccc3c(N[C@H]4CCc5ccccc54)ncnc32)C[C@@H]1O`, in assay [1], the half-maximal activity concentration (AC50) is 1.48 µM (active). The result in assay [2], in assay [7] and in assay [4] was inactive.
For `Cc1[nH]nc(C(F)(F)F)c1Cc1sc2c(c1C(=O)N1C[C@](C)(O)CO1)c(=O)n(C)c(=O)n2C(C)C`, the result in assay [1], in assay [2], in assay [7] and in assay [4] was inactive.
On to `CN1CCN(C2CCN(C(=O)Nc3cc(Oc4ccc(NC(=O)C5(C(=O)Nc6ccc(F)cc6)CC5)c(F)c4)ccn3)CC2)CC1`, for which the concentration at half-maximal activity (AC50) in assay [1] is 18.6 µM (active); in assay [2] it was 20.9 µM (active); in assay [3], 13.2 µM (active). In addition, the half-inhibitory concentration (IC50) in assay [4] is 23.5 µM (active). Besides, the fold change was 0.875 (inactive) in assay [5] (setting [9]) and 0.529 in assay [5] (setting [10]). Moreover, the results for the cell count in assay [5] (setting [11]) and in assay [5] (setting [12]) were 3130 and 3570, respectively. Further, the z-score was -0.56 (inactive) in assay [6] (setting [13]) and 0.282 in assay [6] (setting [14]).
For the compound `CS(=O)(=O)c1ccc([C@@H](CC2CCCC2)C(=O)Nc2nccs2)cc1`, the compound was classed as inactive in assay [1], in assay [2] and in assay [7]. In assay [4], the IC50 is 13.2 µM (active).
